Screening results: PubChem BioAssay, National Center for Advancing Translational Sciences (NCATS)
Pf growth 48h: P. falciparum growth inhibition at 48 hours (one generation); P. falciparum luciferase growth in erythrocytes, 48 h; Potency, µM (highest dose often 28.7 µM), for inactives: at the highest dose activity change, negative = inhibition, hits mostly inhibitors; actives 5.9% (n = 310,000); AID 504832; further: potency means the concentration at half of the fitted maximal effect; on the % scale 0 is the no-effect control and ±100 the full control effect
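Luminescence readout; reporter = integrated firefly luciferase in P. falciparum. RBC culture at 2% hematocrit, 0.1% parasitemia final, 37 C/5% CO2; decreased signal taken as growth inhibition.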
Pf growth 96h: P. falciparum growth inhibition at 96 hour, primary screen for plastid delayed-death inhibitors | AID 504834 | Potency, µM (series often up to 28.7 µM), for inactives: at the top dose activity change, negative = inhibition, usual class: inhibitors | actives 6.9% (n = 320,000) | P. falciparum luciferase reporter growth, 96 h; further: potency means the concentration at half of the fitted maximal effect; on the % scale 0 is the no-effect control and ±100 the full control effect
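Two-generation exposure (96 h) targets delayed-death phenotype. Reporter parasites carrying integrated firefly luciferase, in red cells at 2% hematocrit and 0.05% parasitemia final, kept at 37 C, 5% CO2; luminescence loss indicates inhibition.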
CHX counter: affects cycloheximide protein synthesis inhibition readout, counter-screen; cell reporter, cycloheximide protein synthesis inhibition counterscreen; max response, %; actives 12% (n = 300,000); AID 2314; in the data active means max response mostly above about 13%, no sharp cut-off; inactive means mostly below about 14%; further: read at 38.3 µM for the half of the compounds with a filed dose; 0% is about no effect
Shiga inhibitor: blocks Shiga toxin action in Vero cells; Vero cells, Shiga toxin protein synthesis inhibition reporter; actives 9.2% (n = 290,000); AID 2315; inhibition, % at 38.7 µM; in the data active means inhibition mostly above about 28%, no sharp cut-off; inactive means mostly below about 43%; further: 0% is about no effect
HCV inhibitor: HCV inhibition; Huh7.5.1 HCVcc-Cre infection, luciferase reporter, 44 h; Potency, µM (doses to about 41.8 µM), inactives show at the highest dose activity change, negative = inhibition, usual class: inhibitors; actives 3.4% (n = 340,000); further: potency means the concentration at half of the fitted maximal effect; on the % scale 0 is the no-effect control and ±100 the full control effect
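Compounds are dispensed onto cells plated 4 h earlier at 1,000 per well, with HCVcc-Cre virus (about 0.5 moi) added next. Following 44 h of culture, luminescent signal is measured for 15 sec after 15 min with substrate at room temperature.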
HCMV inh: inhibitors of human cytomegalovirus. actives 4.5% (n = 410,000). HFF cells, HCMV-luciferase reporter, 72 h; stronger effect = lower value. activity change, negative = inhibition, % at 57.5 µM; in the data active means activity change below about -60%; inconclusive means no clear call, values can overlap the other calls; inactive means above about -39%; further: on the % scale 0 is the no-effect control and ±100 the full control effect
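HFF cells seeded 16 h at 37C, treated with compounds, infected with luciferase-reporter HCMV at MOI 1 PFU/cell; luciferase read at 72 h post infection, normalized to buffer-only and Salinomycin controls.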
Active calls of the source: *; ? = inconclusive; nt = no result given; [ ] = another dose, or the depositor's remark. Shown are actives, neighbours in structure and some others; about 21% of the full set was active somewhere. Unless noted, the call rests on the fitted dose curve; in most records, active means well fitted inhibition curve with a large enough effect; inconclusive means small, poorly fitted or top-dose-only effect, or another doubt; inactive means no such curve, though single readings can be large or run the other way.

SMILES	Pf growth 48h	Pf growth 96h	CHX counter	Shiga inhibitor	HCV inhibitor	HCMV inh
O=C(Nc1ccc(F)cc1)c1cc(S(=O)(=O)N2CCCCC2)cs1	-13%	?	-2	-7	?	-84*
O=C(Cc1ccc(Cl)cc1Cl)OCC(=O)N1CCCCC1	11%	1%	22*	42	2%	-6
Cc1ccc2c(c1)-c1c(ssc1=S)C(C)(C)N2C(=O)c1ccco1	0.93µM*	-6%	-2	-2	0%	?
CCN(CC)C(=O)CSc1nc2ccccc2c(=O)n1-c1ccccc1OC	?	16%	-2	-1	3%	-11
CCOc1cc(/C=C(\C#N)C(=O)Nc2cccc(C(=O)O)c2)cc(Br)c1OC(=O)c1ccc(OC)cc1	0%	34%	11	31*	9%	48
O=C(NN=C1CCCC1)c1cccs1	26%	95%	63*	91*	12%	26
O=C(CSc1nc2ccccc2c(=O)n1-c1ccccc1)N/N=C/C=C/c1ccccc1[N+](=O)[O-]	9.3µM*	?	15	0	?	-20
O=C(O)c1cc([N+](=O)[O-])ccc1Nc1ccccc1	13%	10µM*	-1	-4	13%	-36
COc1ccc(/C=N/Nc2nc3ccccc3o2)cc1O	nt	276%	36*	76	-29%	5
COc1ccc(NC(=O)CN(C)C(=O)c2ccc(C)c(S(=O)(=O)N3CCCCC3)c2)cc1	nt	nt	nt	nt	-9%	2
CC1CCN(C(=O)Cn2c(=O)n(CCCC(=O)NCc3ccco3)c(=O)c3sccc32)CC1	-16%	?	-12	-4	12%	30
O=C(COc1coc(CN2CCN(c3ccccc3)CC2)cc1=O)Nc1cccc(F)c1	5%	?	nt	nt	12%	-28
COc1ccccc1N1CCN(C(=O)c2cnn(-c3ccc(C)c(C)c3)c2C2CCN(C(=O)OC(C)(C)C)CC2)CC1	nt	nt	nt	nt	nt	0
COc1ccc(Cl)cc1NC(=O)CN(C)C(=O)c1sc2ccccc2c1Cl	?	?	nt	nt	13µM*	3
O=C(O)c1cc(NN=C2CCN(Cc3ccccc3)CC2)ccc1Cl	-6%	?	1	12	3%	-21
CCN(CC)CCn1c(-c2ccccc2)csc1=Nc1ccccc1	nt	nt	nt	nt	nt	-21
C=CCOC(=O)COc1ccc2c(C)c(CC)c(=O)oc2c1	7%	?	-2	-5	19%	10
O=C(N/N=C/c1cc([N+](=O)[O-])ccc1N1CCCCCC1)c1ccccn1	?	?	16	31	?	-25
CCC(=O)Nc1nc(C)c(C(=O)NC2CCCCC2)s1	3.7µM*	?	-2	9	-1%	20
CCOC(=O)c1[nH]c(C)c(C(=O)NCc2ccco2)c1C	17%	3%	0	-12	3%	-11
CCc1c(C)nc2cc(-c3ccc(OC)c(OC)c3)nn2c1N1CCC(C)CC1	7.4µM*	44%	12	132	-9%	-27
CCCCC(CC)C(=O)Nc1cc(C(=O)NCCC)ccc1N1CCC2(CC1)CC(c1ccccc1)=NO2 (stereo unspecified)	-38%	1.5µM*	-2	10	?	-16
C=CCn1c(C)nnc1SCC(=O)N1c2ccccc2NC(=O)C1(C)C	nt	nt	nt	nt	nt	-30
O=C(NCCc1c[nH]c2ccccc12)c1cncc(Br)c1	31%	?	12	23	-23%	54
O=C(Nc1ccc(N2CCCC2=O)cc1)c1cccc(F)c1	161%	nt	39*	76*	4%	175
CC(C)(C)c1ccc(C2=CSC3=NCCN23)cc1	?	0.26µM*	-4	-4	-25%	76
